# Measured values taken from the supplement of paper PMC12282887.
# ± gives the standard deviation of the averaged measurements.
# What was measured:
# Assay in all cases: promoter activity interaction Z-score (Lux/OD deviation from empty-vector control); higher = stronger promoter induction by the compound
# [1] = test system: E. coli BW25113 acrABp lux reporter
# Procedure, shortened: (§1)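 E. coli BW25113 (wild type or marA, soxS or rob deletion) carrying low-copy luxCDABE promoter reporters grew in 40 µl LB Lennox in 384-well plates at 37°C. Each compound was tested at four 1:2 dilutions in biological duplicates. OD600 and luminescence were read every 30 min for 12 h. Areas were taken over 0–8 h (wild type) or 1–9 h (mutants), and wells below 10% of median growth area were removed. The score is the Z-transformed residual of growth-normalised luminescence fitted against the empty-vector control.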
# [2] = test system: E. coli BW25113 marRABp lux reporter
# Procedure, shortened: as §1
# [3] = test system: E. coli BW25113 micFp lux reporter
# Procedure, shortened: as §1
# [4] = test system: E. coli BW25113 ompFp lux reporter
# Procedure, shortened: as §1
# [5] = test system: E. coli BW25113 robp lux reporter
# Procedure, shortened: as §1
# [6] = test system: E. coli BW25113 soxSp lux reporter
# Procedure, shortened: as §1
# [7] = test system: E. coli BW25113 tolCp lux reporter
# Procedure, shortened: as §1
# [8] = 17.4 µg/ml, genetic background: wild type
# [9] = 17.4 µg/ml, genetic background: ΔmarA
# [10] = 17.4 µg/ml, genetic background: Δrob
# [11] = 17.4 µg/ml, genetic background: ΔsoxS
# [12] = 34.9 µg/ml, genetic background: wild type
# [13] = 34.9 µg/ml, genetic background: ΔmarA
# [14] = 34.9 µg/ml, genetic background: Δrob
# [15] = 34.9 µg/ml, genetic background: ΔsoxS
# [16] = 69.8 µg/ml, genetic background: wild type
# [17] = 69.8 µg/ml, genetic background: ΔmarA
# [18] = 69.8 µg/ml, genetic background: Δrob
# [19] = 69.8 µg/ml, genetic background: ΔsoxS
# [20] = 139.6 µg/ml, genetic background: wild type
# [21] = 139.6 µg/ml, genetic background: ΔmarA
# [22] = 139.6 µg/ml, genetic background: Δrob
# [23] = 139.6 µg/ml, genetic background: ΔsoxS
smiles,measurement,setting,value
Nc1ccn(C[C@@H](CO)OCP(=O)(O)O)c(=O)n1 [Cidofovir],promoter activity interaction Z-score,[1]; [8],-0.283 ± 0.054
same,promoter activity interaction Z-score,[1]; [9],0.149 ± 0.3
same,promoter activity interaction Z-score,[1]; [10],-0.0654 ± 0.1
same,promoter activity interaction Z-score,[1]; [11],-0.0538 ± 0.14
same,promoter activity interaction Z-score,[1]; [12],0.196 ± 0.13
same,promoter activity interaction Z-score,[1]; [13],-0.657 ± 0.64
same,promoter activity interaction Z-score,[1]; [14],0.0446 ± 0.2
same,promoter activity interaction Z-score,[1]; [15],0.215 ± 0.4
same,promoter activity interaction Z-score,[1]; [16],0.219 ± 0.079
same,promoter activity interaction Z-score,[1]; [17],0.553 ± 0.79
same,promoter activity interaction Z-score,[1]; [18],-0.00642 ± 0.084
same,promoter activity interaction Z-score,[1]; [19],0.0852 ± 0.5
same,promoter activity interaction Z-score,[1]; [20],0.22 ± 0.15
same,promoter activity interaction Z-score,[1]; [21],-0.132 ± 0.17
same,promoter activity interaction Z-score,[1]; [22],0.233 ± 0.03
same,promoter activity interaction Z-score,[1]; [23],0.385 ± 0.26
same,promoter activity interaction Z-score,[2]; [8],-0.0416 ± 0.17
same,promoter activity interaction Z-score,[2]; [9],-0.106 ± 0.11
same,promoter activity interaction Z-score,[2]; [10],-0.0241 ± 0.025
same,promoter activity interaction Z-score,[2]; [11],0.0975 ± 0.049
same,promoter activity interaction Z-score,[2]; [12],0.263 ± 0.48
same,promoter activity interaction Z-score,[2]; [13],-0.336 ± 0.093
same,promoter activity interaction Z-score,[2]; [14],0.0475 ± 0.0048
same,promoter activity interaction Z-score,[2]; [15],-0.0388 ± 0.24
same,promoter activity interaction Z-score,[2]; [16],-0.235 ± 0.23
same,promoter activity interaction Z-score,[2]; [17],-0.157 ± 0.23
same,promoter activity interaction Z-score,[2]; [18],-0.0863 ± 0.087
same,promoter activity interaction Z-score,[2]; [19],0.0268 ± 0.12
same,promoter activity interaction Z-score,[2]; [20],0.0629 ± 0.086
same,promoter activity interaction Z-score,[2]; [21],-0.277 ± 0.08
same,promoter activity interaction Z-score,[2]; [22],0.278 ± 0.14
same,promoter activity interaction Z-score,[2]; [23],0.18 ± 0.28
same,promoter activity interaction Z-score,[3]; [8],0.0224 ± 0.19
same,promoter activity interaction Z-score,[3]; [9],0.0154 ± 0.092
same,promoter activity interaction Z-score,[3]; [10],-0.0713 ± 0.17
same,promoter activity interaction Z-score,[3]; [11],0.11 ± 0.48
same,promoter activity interaction Z-score,[3]; [12],-0.0338 ± 0.16
same,promoter activity interaction Z-score,[3]; [13],-0.00819 ± 0.0042
same,promoter activity interaction Z-score,[3]; [14],-0.103 ± 0.19
same,promoter activity interaction Z-score,[3]; [15],-0.106 ± 0.1
same,promoter activity interaction Z-score,[3]; [16],-0.121 ± 0.16
same,promoter activity interaction Z-score,[3]; [17],-0.0731 ± 0.046
same,promoter activity interaction Z-score,[3]; [18],-0.0746 ± 0.21
same,promoter activity interaction Z-score,[3]; [19],-0.0778 ± 0.17
same,promoter activity interaction Z-score,[3]; [20],-0.297 ± 0.16
same,promoter activity interaction Z-score,[3]; [21],-0.185 ± 0.15
same,promoter activity interaction Z-score,[3]; [22],-0.00734 ± 0.29
same,promoter activity interaction Z-score,[3]; [23],-0.28 ± 0.054
same,promoter activity interaction Z-score,[4]; [8],-0.101 ± 0.21
same,promoter activity interaction Z-score,[4]; [9],-0.0401 ± 0.19
same,promoter activity interaction Z-score,[4]; [10],-0.282 ± 0.46
same,promoter activity interaction Z-score,[4]; [11],0.292 ± 0.4
same,promoter activity interaction Z-score,[4]; [12],0.3 ± 0.056
same,promoter activity interaction Z-score,[4]; [13],-0.163 ± 0.48
same,promoter activity interaction Z-score,[4]; [14],0.122 ± 0.34
same,promoter activity interaction Z-score,[4]; [15],0.493 ± 0.19
same,promoter activity interaction Z-score,[4]; [16],0.00967 ± 0.29
same,promoter activity interaction Z-score,[4]; [17],-0.0743 ± 0.39
same,promoter activity interaction Z-score,[4]; [18],-0.0183 ± 0.51
same,promoter activity interaction Z-score,[4]; [19],0.835 ± 0.063
same,promoter activity interaction Z-score,[4]; [20],0.281 ± 0.35
same,promoter activity interaction Z-score,[4]; [21],0.0677 ± 0.43
same,promoter activity interaction Z-score,[4]; [22],1.05 ± 0.56
same,promoter activity interaction Z-score,[4]; [23],0.354 ± 0.32
same,promoter activity interaction Z-score,[5]; [8],0.0479 ± 0.44
same,promoter activity interaction Z-score,[5]; [9],-0.325 ± 0.089
same,promoter activity interaction Z-score,[5]; [10],-0.283 ± 0.23
same,promoter activity interaction Z-score,[5]; [11],0.755 ± 0.19
same,promoter activity interaction Z-score,[5]; [12],0.8822 ± 0.0041
same,promoter activity interaction Z-score,[5]; [13],-0.684 ± 0.34
same,promoter activity interaction Z-score,[5]; [14],0.316 ± 0.54
same,promoter activity interaction Z-score,[5]; [15],0.739 ± 0.8
same,promoter activity interaction Z-score,[5]; [16],-0.0584 ± 0.52
same,promoter activity interaction Z-score,[5]; [17],-0.117 ± 0.21
same,promoter activity interaction Z-score,[5]; [18],0.528 ± 1.2
same,promoter activity interaction Z-score,[5]; [19],0.716 ± 0.15
same,promoter activity interaction Z-score,[5]; [20],0.0675 ± 0.18
same,promoter activity interaction Z-score,[5]; [21],-0.557 ± 0.22
same,promoter activity interaction Z-score,[5]; [22],0.839 ± 0.21
same,promoter activity interaction Z-score,[5]; [23],0.434 ± 0.44
same,promoter activity interaction Z-score,[6]; [8],0.0175 ± 0.013
same,promoter activity interaction Z-score,[6]; [9],0.0495 ± 0.085
same,promoter activity interaction Z-score,[6]; [10],-0.108 ± 0.04
same,promoter activity interaction Z-score,[6]; [11],0.122 ± 0.064
same,promoter activity interaction Z-score,[6]; [12],-0.0402 ± 0.16
same,promoter activity interaction Z-score,[6]; [13],0.0487 ± 0.082
same,promoter activity interaction Z-score,[6]; [14],0.0552 ± 0.025
same,promoter activity interaction Z-score,[6]; [15],0.246 ± 0.033
same,promoter activity interaction Z-score,[6]; [16],-0.0559 ± 0.065
same,promoter activity interaction Z-score,[6]; [17],0.167 ± 0.11
same,promoter activity interaction Z-score,[6]; [18],-0.0558 ± 0.063
same,promoter activity interaction Z-score,[6]; [19],0.254 ± 0.11
same,promoter activity interaction Z-score,[6]; [20],0.021 ± 0.14
same,promoter activity interaction Z-score,[6]; [21],-0.0152 ± 0.023
same,promoter activity interaction Z-score,[6]; [22],0.0293 ± 0.054
same,promoter activity interaction Z-score,[6]; [23],-0.0927 ± 0.013
same,promoter activity interaction Z-score,[7]; [8],0.134 ± 0.031
same,promoter activity interaction Z-score,[7]; [9],0.258 ± 0.13
same,promoter activity interaction Z-score,[7]; [10],-0.735 ± 1.3
same,promoter activity interaction Z-score,[7]; [11],-0.0946 ± 0.53
same,promoter activity interaction Z-score,[7]; [12],-0.218 ± 0.42
same,promoter activity interaction Z-score,[7]; [13],-0.677 ± 0.19
same,promoter activity interaction Z-score,[7]; [14],0.0662 ± 0.039
same,promoter activity interaction Z-score,[7]; [15],1.55 ± 0.98
same,promoter activity interaction Z-score,[7]; [16],-0.434 ± 0.14
same,promoter activity interaction Z-score,[7]; [17],-0.318 ± 0.84
same,promoter activity interaction Z-score,[7]; [18],-0.696 ± 1
same,promoter activity interaction Z-score,[7]; [19],-0.168 ± 1
same,promoter activity interaction Z-score,[7]; [20],-0.582 ± 0.18
same,promoter activity interaction Z-score,[7]; [21],-0.123 ± 0.94
same,promoter activity interaction Z-score,[7]; [22],0.23 ± 0.54
same,promoter activity interaction Z-score,[7]; [23],-0.453 ± 0.91
